Compound activity (PubChem BioAssay)
ALDH1A1 inh – qHTS Assay for Inhibitors of Aldehyde Dehydrogenase 1 (ALDH1A1); Purified ALDH1A1, NADH fluorescence, propionaldehyde substrate; Potency, µM (series often up to 75.3 µM), without a hit: at the top dose activity, negative = inhibition, hits mostly inhibitors; actives 7.3% (n = 220,000); AID 1030, 2008;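 further: potency means the concentration at half of the fitted maximal effect; plate controls were no enzyme wells and a reference inhibitor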
Target sequence (P00352 whole entry, looked up): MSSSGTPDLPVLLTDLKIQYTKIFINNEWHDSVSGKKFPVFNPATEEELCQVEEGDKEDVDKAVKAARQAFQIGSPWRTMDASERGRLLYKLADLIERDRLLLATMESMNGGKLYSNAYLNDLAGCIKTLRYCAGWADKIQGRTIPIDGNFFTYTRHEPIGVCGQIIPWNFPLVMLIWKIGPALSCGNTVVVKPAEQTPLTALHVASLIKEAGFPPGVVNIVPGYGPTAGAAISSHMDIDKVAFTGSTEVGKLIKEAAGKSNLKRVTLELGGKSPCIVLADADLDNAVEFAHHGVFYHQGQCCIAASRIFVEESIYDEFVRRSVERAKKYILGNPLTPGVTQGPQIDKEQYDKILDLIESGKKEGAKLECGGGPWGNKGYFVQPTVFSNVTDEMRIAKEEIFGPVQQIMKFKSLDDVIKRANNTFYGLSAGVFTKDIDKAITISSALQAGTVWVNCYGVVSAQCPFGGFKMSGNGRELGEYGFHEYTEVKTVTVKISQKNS
CBFb-RUNX1 inh – qHTS Assay for Compounds Blocking the Interaction Between CBF-beta and RUNX1 for the Treatment of Acute Myeloid Leukemia. AlphaScreen CBFb-His/RUNX1-biotin binding, biochemical. Runt-related transcription factor 1 (Homo sapiens) + Core-binding factor subunit beta …. Potency, µM (highest dose often 59.8 µM), without a hit: at the highest dose activity, negative = inhibition, most hits filed as inhibitors. 230,000 tested, under 10 active; active means well fitted curve in the direction sought with a large enough effect; inconclusive means small, poorly fitted or top-dose-only effect, or another doubt; inactive means no such curve, though single readings can be large; an effect the other way counts as inactive or inconclusive; further: % of control where 0% means no effect
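Bead-based AlphaScreen assay; binding partners His-tagged CBF-beta and biotinylated RUNX1 at 30 nM each. Compound exposure 15 min after a 20-min protein preincubation; bead step 90 min; all steps at room temperature.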
KDM4E inh – qHTS Assay for Inhibitors of Human Jumonji Domain Containing 2E (JMJD2E) | AID 2147, 2009 | actives 1.6% (n = 230,000) | Potency, µM (series often up to 57.1 µM), without a hit: top-dose activity change, negative = inhibition, most hits filed as inhibitors | JMJD2E catalytic domain, FDH-coupled NADH fluorescence (FDH is formaldehyde dehydrogenase) | Lysine-specific demethylase 4E (Homo sapiens), B2RXH2;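 further: potency means the concentration at half of the fitted maximal effect; 0% = wells with enzyme and -100% = buffer wells without enzyme; nearly all actives have a fitted effect of over 50% in size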
HttQ103 aggreg – qHTS Multiplex Assay to Identify Dual Action Probes in a Cell Model of Huntington: Aggregate Formation (GFP) | actives 1.1% (n = 220,000) | PC12 HttQ103-GFP aggregates, Acumen cytometry, 40 h | AID 1688, 2009 | Potency, µM (series often up to 46.1 µM), inactives show at the highest dose activity change, negative = inhibition, actives largely listed as inhibitors; active means well fitted curve in the direction sought with a large enough effect; inconclusive means small, poorly fitted or top-dose-only effect, or another doubt; inactive means no such curve, though single readings can be large; an effect the other way counts as inactive or inconclusive; further: potency means the concentration at half of the fitted maximal effect; on the % scale 0 is the no-effect control and ±100 the full control effect; nearly all actives have a fitted effect of over 60% in size
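Compounds (qHTS titration) were added to PC12 cells expressing an ecdysone-driven HTT exon 1 Q103–GFP fusion after induction with 100 nM tebufenozide. Aggregate formation was measured as GFP objects in cell lysates.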
HPGD block – qHTS Assay for Inhibitors of HPGD (15-Hydroxyprostaglandin Dehydrogenase) | actives 4.3% (n = 150,000) | purified HPGD, NADH fluorescence kinetic, PGE2 substrate | AID 894, 2007 | 15-hydroxyprostaglandin dehydrogenase [NAD(+)] (Homo sapiens), P15428 | Potency, µM, for inactives: at the highest dose activity change, negative = inhibition, hits mostly inhibitors; further: potency means the concentration at half of the fitted maximal effect; on the % scale 0 is the no-effect control and ±100 the full control effect
Target sequence (P15428 whole entry, looked up): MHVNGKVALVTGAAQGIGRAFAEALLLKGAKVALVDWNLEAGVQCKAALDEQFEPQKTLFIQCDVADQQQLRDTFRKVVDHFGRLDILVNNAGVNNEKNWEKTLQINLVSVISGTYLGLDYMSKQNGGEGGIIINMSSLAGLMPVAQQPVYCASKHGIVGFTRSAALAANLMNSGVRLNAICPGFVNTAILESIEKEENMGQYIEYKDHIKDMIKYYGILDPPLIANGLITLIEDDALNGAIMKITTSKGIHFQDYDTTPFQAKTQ
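NADH formation kinetics: reaction with 30 uM PGE2 and 1 mM NAD+ (final), 20 nM enzyme, Tris-HCl pH 8 with Tween 20, after 15 min compound preincubation at room temperature. Fluorescence change, last versus first of five reads.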
HTT cytoprotect – qHTS Multiplex Assay to Identify Dual Action Probes in a Cell Model of Huntington: Cytoprotection (ATP); PC12 HTT-Q103 induced, cytoprotection, ATP luminescence, 40 h; Potency, µM (titrated, usually from 56.4 µM), for inactives: cytoprotection (ATP increase), most hits filed as activators; actives 0.14% (n = 230,000); AID 1471, 2008; active means well fitted curve in the direction sought with a large enough effect; inconclusive means small, poorly fitted or top-dose-only effect, or another doubt; inactive means no such curve, though single readings can be large; an effect the other way counts as inactive or inconclusive; further: potency means the concentration at half of the fitted maximal effect; % of control where 0% means no effect; nearly all actives have a fitted effect of over 45% in size
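PC12 cells with ecdysone-inducible HTT exon 1 Q103-GFP, induced with 100 nM tebufenozide and co-treated with library compounds in a dose series (1536-well, 1500 cells/well). Cytoprotection read as ATP content by ATPlite luminescence.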
The depositor's hits bear a star; [ ] = another dose, or the depositor's remark. Sampled rows, rich in hits. Any-hit rate of the full collection: about 9.8%. Unless noted, the call rests on the fitted dose curve; in most records, active means well fitted inhibition curve with a large enough effect (not every such curve was filed as active); inconclusive means small, poorly fitted or top-dose-only effect, or another doubt; inactive means no such curve, though single readings can be large or run the other way.

`CC1(CCc2ccccc2)NC(=S)N(c2ccc(Cl)cc2)N1` (centres undefined) gave ALDH1A1 inh 7.1µM*, CBFb-RUNX1 inh -3%, KDM4E inh -15%, HttQ103 aggreg -6%, HPGD block 1µM* and HTT cytoprotect 19%[0.074 µM].
For COc1ccc(CNC(=O)C/C(C)=N/NC(=O)Cc2ccc(OC)cc2)cc1 the results were ALDH1A1 inh 0%, CBFb-RUNX1 inh 9%, KDM4E inh 18%, HttQ103 aggreg 19%, HPGD block 3% and HTT cytoprotect 23%[10 µM].
For COc1cc(NS(=O)(=O)c2ccc(N/C=C(\C#N)c3nc4cc(Cl)ccc4o3)cc2)nc(OC)n1 the results were ALDH1A1 inh 9%, CBFb-RUNX1 inh -21%, KDM4E inh -8%, HttQ103 aggreg inconclusive, HPGD block 28µM* and HTT cytoprotect 14%.
Screening Cc1cc(-c2nn3c(-c4ccccc4)nnc3s2)c2ccccc2n1 returned ALDH1A1 inh 8.9µM*, CBFb-RUNX1 inh 9%, KDM4E inh 2%, HttQ103 aggreg 1%, HPGD block 14µM* and HTT cytoprotect 7%[0.074 µM].
`COC(=O)CSC1=NS(=O)(=O)c2ccccc21` gave ALDH1A1 inh -6%, CBFb-RUNX1 inh 6%, KDM4E inh -1%, HttQ103 aggreg 12%, HPGD block 22µM* and HTT cytoprotect -1%[1.9 µM].
N#CCCN(Cc1ccccc1)C(=O)Nc1ccc2c(c1)CCO2 was read as CBFb-RUNX1 inh 10%, KDM4E inh 5%, HttQ103 aggreg 1%[9.22 µM] and HTT cytoprotect 13%[10 µM].
O=C(Nc1ccc(Oc2ccccc2)cc1)C1CCCN(c2ncccn2)C1 (centres undefined) was read as ALDH1A1 inh 1%, CBFb-RUNX1 inh -1%, KDM4E inh -3%, HttQ103 aggreg 4%, HPGD block -10% and HTT cytoprotect -13%.
Screening COc1ccc(-c2noc(CCC(=O)Nc3cc(OC)ccc3OC)n2)cc1 returned ALDH1A1 inh 7.1µM*, CBFb-RUNX1 inh 1%, KDM4E inh 0%, HttQ103 aggreg -7%[9.22 µM], HPGD block -14% and HTT cytoprotect 7%.
Screening O=[N+]([O-])c1ccc(O)c(/C=N/n2cnc3ccccc32)c1 returned ALDH1A1 inh inconclusive, CBFb-RUNX1 inh 4%, KDM4E inh 9%, HttQ103 aggreg inconclusive, HPGD block 14µM* and HTT cytoprotect 27%[10 µM].
COc1ccc(NC(=O)c2cccc(OS(=O)(=O)N(C)C)c2)cc1 was read as ALDH1A1 inh 4µM*, CBFb-RUNX1 inh 2%, KDM4E inh -5%, HttQ103 aggreg -6% and HTT cytoprotect -17%.
For O=C(O)CN1CCN(Cc2ccccc2)C1=O the results were ALDH1A1 inh 1%, CBFb-RUNX1 inh 10%, KDM4E inh 5%, HttQ103 aggreg 20%, HPGD block -3% and HTT cytoprotect -8%.
For COC(=O)[C@@]1(Cc2ccc(OC)cc2)[C@H]2c3cc(C(=O)N4CCCC4)n(Cc4cc(F)cc5c4OCOC5)c3C[C@H]2CN1C(=O)c1ccccc1 the results were ALDH1A1 inh -2%, CBFb-RUNX1 inh -19%, KDM4E inh -7%, HPGD block -6% and HTT cytoprotect -67%.
COC(=O)c1ccc(OC(=O)CS(=O)c2ccccc2[N+](=O)[O-])cc1 (centres undefined) was read as ALDH1A1 inh -1%, CBFb-RUNX1 inh -5%, KDM4E inh 6%, HttQ103 aggreg 12%[9.22 µM] and HTT cytoprotect 29%[10 µM].
Screening C/C(CC(=O)NCc1ccco1)=N\NC(=O)Cc1cccc2ccccc12 returned ALDH1A1 inh 13µM*, CBFb-RUNX1 inh -7%, KDM4E inh 8%, HttQ103 aggreg 7%, HPGD block -11% and HTT cytoprotect -10%.
`O=C(CCCN1C(=O)c2ccccc2C1=O)Nc1cccc(S(=O)(=O)NC2=NCCC2)c1` gave ALDH1A1 inh 3%, CBFb-RUNX1 inh 1%, KDM4E inh -4%, HttQ103 aggreg 4% and HTT cytoprotect 16%.
CN(C1=NC(=O)C(CC(=O)O)S1)c1ccc(O)cc1 (centres undefined) was read as ALDH1A1 inh 14%, CBFb-RUNX1 inh -3%, KDM4E inh -5%, HttQ103 aggreg 11% and HTT cytoprotect -15%.
CC(C)c1onc(C(=O)N2CCOCC2)c1[N+](=O)[O-] was read as ALDH1A1 inh 0%, CBFb-RUNX1 inh -3%, KDM4E inh 8%, HttQ103 aggreg 1% and HTT cytoprotect 8%.
Screening N#C/C(=N\Nc1ccc(Cl)cc1)C(=O)c1ccccc1 returned ALDH1A1 inh -4%, CBFb-RUNX1 inh -30%, KDM4E inh 1%, HttQ103 aggreg inconclusive, HPGD block -24% and HTT cytoprotect -55%.
CCc1cc2ccc(C)cc2nc1SCC(=O)N1CCN(C(=O)c2ccco2)CC1 was read as ALDH1A1 inh 10µM*, CBFb-RUNX1 inh -6%, KDM4E inh 0%, HttQ103 aggreg -12%, HPGD block inconclusive and HTT cytoprotect 13%.
`CCOc1ccc(N=Nc2c(N)[nH][nH]c2=O)cc1` gave ALDH1A1 inh 19µM*, CBFb-RUNX1 inh 1%, KDM4E inh -5%, HttQ103 aggreg -1% and HPGD block -13%.
Screening Cc1onc(-c2ccccc2)c1C(=O)NC(=S)NNC(=O)c1cc(-c2ccc(F)cc2)n[nH]1 returned CBFb-RUNX1 inh inconclusive, KDM4E inh 13µM*, HttQ103 aggreg -6%[9.22 µM] and HTT cytoprotect 15%[10 µM].
`O=C1CCN(N=Nc2cccc(Cl)c2)N1` gave ALDH1A1 inh 20µM*, CBFb-RUNX1 inh -4%, KDM4E inh 9%, HttQ103 aggreg 8%, HPGD block inconclusive and HTT cytoprotect -6%.
Nc1ncnc(Nc2c(F)cccc2F)n1 was read as ALDH1A1 inh 2%, CBFb-RUNX1 inh 11%, KDM4E inh -3%, HttQ103 aggreg 3%[9.22 µM] and HTT cytoprotect 24%[10 µM].
`Cc1ccc(NC(=O)Cc2nnc(SCC(=O)Nc3ccccc3)n2C)cc1` gave ALDH1A1 inh 10%, CBFb-RUNX1 inh 5%, KDM4E inh 10%, HttQ103 aggreg 0.18µM* and HPGD block -4%.
Screening CC(C)C1=CC2=CC[C@H]3[C@@](C)(CCC[C@]3(C)C(=O)O)[C@@H]2CC1 returned HTT cytoprotect 5%.
COc1ccc(NC(=O)COC(=O)c2ccc(S(=O)(=O)N(C)c3ccccc3OC)cc2)cc1OC was read as ALDH1A1 inh 2%, CBFb-RUNX1 inh -16%, KDM4E inh 13%, HttQ103 aggreg 1% and HTT cytoprotect 29%.
COc1ccc(C#CC2C=CC(OC(C)=O)C(COC(C)=O)O2)cc1 (centres undefined) was read as ALDH1A1 inh 0%[13.5 µM], CBFb-RUNX1 inh 18%[13.1 µM] and HTT cytoprotect inconclusive.
